# This is one part of a sample in which hits are shown more often than they occur.
# C diff growth: blocks growth of Clostridium difficile; Clostridium difficile clinical isolate growth, OD600, 24 h; stronger effect = lower value; 86,000 compounds, 0.25% hits; growth activity, negative = inhibition, % at 16 µg/mL (by protocol);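 active = mean growth activity at or below -80% and every replicate also at or below -80%; inconclusive = mean at or below -80% but some replicate above -80%; inactive = mean growth activity above -80%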;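 also: 0% = DMSO wells and -100% = levofloxacin 16 µg/mL wells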
# T cruzi growth-1: blocks T. cruzi growth in NIH3T3 culture; 77,000 compounds, 5.9% hits; AID 624255; inhibition, % at 8.34 µM; T. cruzi beta-gal in NIH3T3, GalScreen luminescence, 90 h;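 active = mean inhibition above about 93%, with at least 55% of replicates each passing it, limit read from the data, passing the limit was not always enough; inconclusive = only one of those two conditions holds; inactive = neither condition holds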
# T cruzi growth-2: Trypanosoma cruzi proliferation inhibition; shares compounds with T cruzi growth-1; 5,600 compounds, 72% hits; inhibition, % at 8.35 µM; AID 651739; T. cruzi beta-gal in NIH3T3, GalScreen luminescence, 90 h;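 active = mean replicate inhibition above about 95% and at least 55% of replicates individually reaching it, limit read from the data; inconclusive = only one of the two criteria is met; inactive = neither criterion is met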
# T cruzi growth-3: Trypanosoma cruzi proliferation inhibition | shares compounds with T cruzi growth-1 | T. cruzi beta-gal in NIH3T3, GalScreen luminescence, 90 h | inhibition, % at 2.09 µM | 5,600 compounds, 21% hits;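 active = mean inhibition above about 95%, with at least 55% of replicates also reaching it, limit read from the data; inconclusive = meets just one of the two conditions; inactive = meets neither condition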;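 also: plate controls were neutral control median for no effect and positive control median for full effect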
# NIH3T3 tox: cytotoxicity in mouse NIH/3T3 fibroblasts. 5,600 compounds, 14% hits. shares compounds with T cruzi growth-1. NIH/3T3 viability, CellTiter-Glo ATP luminescence, 90 h. cytotoxicity (signal decrease), % at 8.35 µM;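 active = mean signal decrease across replicates above about 35% based on untreated-well scatter, with enough replicates individually passing, limit read from the data; inconclusive = no rule stated though some were filed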;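 also: 0% = median of neutral control wells and 100% = median of positive control wells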
# 3T3 cytotox 2: cytotoxicity in mouse NIH/3T3 fibroblasts; shares compounds with T cruzi growth-1; NIH/3T3 viability, CellTiter-Glo ATP luminescence, 90 h; inhibition, % at 24.9 µM; 5,600 compounds, 56% hits; AID 651744;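 active = mean loss of cell viability signal at or above a set limit, and enough replicates individually reaching it; inconclusive = meets only the mean limit or only the replicate share; inactive = meets neither condition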;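 also: 0% = median of neutral control wells and 100% = median of positive control wells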
# Numbers without * were called inactive; ? = inconclusive; · = no result given.
SMILES,C diff growth,T cruzi growth-1,T cruzi growth-2,T cruzi growth-3,NIH3T3 tox,3T3 cytotox 2
COc1ccc(NC(=O)Nc2ccc3c(c2)C(=O)N([C@H](C)CO)C[C@@H](C)[C@@H](CN(C)S(=O)(=O)c2c(C)noc2C)OCCCC[C@H](C)O3)cc1,-6.2,·,·,·,·,·
C[C@@H]1CN([C@H](C)CO)S(=O)(=O)c2ccc(Br)cc2O[C@@H]1CN(C)S(=O)(=O)c1ccccc1,20.1,·,·,·,·,·
C[C@@H]1CCCCO[C@@H](CN(C)C(=O)C2CCCCC2)[C@@H](C)CN([C@H](C)CO)C(=O)c2cc(NC(=O)Nc3ccccc3)ccc2O1,6.9,67.2,·,·,·,·
C[C@@H]1CN([C@@H](C)CO)S(=O)(=O)c2ccc(Br)cc2O[C@H]1CN(C)S(=O)(=O)c1ccc(F)cc1,0.3,100.4*,105.9*,45.2,23.1,77.7*
O=C(NC1CCCC1)N1CCCCN2[C@H](CO)[C@@H](c3ccc(-c4cccnc4)cc3)[C@@H]2C1,7.8,59.3,·,·,·,·
CC(C)C#Cc1ccc2c(c1)O[C@@H](CN(C)Cc1ccccn1)[C@@H](C)CN([C@@H](C)CO)S2(=O)=O,33.0,93.2,·,·,·,·
N#C[C@@H]1[C@@H](c2ccc(C#CC3CCCC3)cc2)[C@H](CO)N1C(=O)Nc1ccc(F)cc1,-0.2,91.7,·,·,·,·
CC(=O)N(C)C[C@@H]1Oc2cc(C#Cc3ccncc3)ccc2S(=O)(=O)N([C@H](C)CO)C[C@@H]1C,14.5,-14.0,·,·,·,·
C[C@H](CO)N1C[C@H](C)[C@H](CN(C)C(=O)Nc2ccc3c(c2)OCO3)Oc2ccc(NS(=O)(=O)c3cn(C)cn3)cc2C1=O,·,-21.7,·,·,·,·
C[C@H]1CN([C@@H](C)CO)C(=O)Cc2cc(NC(=O)Cn3cnnn3)ccc2O[C@H]1CN(C)S(=O)(=O)c1ccc(F)cc1,-3.0,6.0,·,·,·,·
CC(C)C#Cc1ccc([C@H]2[C@@H](CO)N3CCCCN(C(=O)c4ccc(F)cc4)C[C@@H]23)cc1,44.4,84.0,·,·,·,·
CN(C)CC(=O)N1[C@H](C#N)[C@@H](c2ccc(C#CC3CC3)cc2)[C@@H]1CO,3.4,83.9,·,·,·,·
C[C@@H]1CCCCO[C@H](CN(C)Cc2ccc(Cl)c(Cl)c2)[C@@H](C)CN([C@H](C)CO)C(=O)c2cc(NC(=O)Nc3ccc(F)cc3)ccc2O1,·,101.9*,?,107.7*,20.6,8.3
O=C(C[C@H]1CC[C@H]2[C@@H](COC[C@H](O)CN2C(=O)c2ccccc2F)O1)N1CCN(c2ccccc2)CC1,0.4,29.7,·,·,·,·
CC(C)CC#Cc1ccc2c(c1)O[C@@H](CN(C)C(=O)C1CCCCC1)[C@@H](C)CN([C@@H](C)CO)S2(=O)=O,-5.7,112.7*,?,?,2.4,105.4*
N#C[C@@H]1[C@@H](c2ccc(C#CC3CCCCC3)cc2)[C@H](CO)N1S(=O)(=O)c1ccccc1,-28.3,79.0,·,·,·,·
C[C@@H]1CCCCO[C@H](CN(C)S(=O)(=O)c2ccc(F)cc2)[C@@H](C)CN([C@@H](C)CO)C(=O)c2cc(NS(=O)(=O)c3ccc(Cl)cc3)ccc2O1,1.5,97.0*,104.8*,111.2*,1.8,8.2
C[C@@H]1CN([C@@H](C)CO)C(=O)c2cc(C#Cc3ccccn3)cnc2O[C@H]1CN(C)C(=O)CCN1CCCCC1,-3.3,7.8,·,·,·,·
C[C@H]1CCCCO[C@@H](CN(C)S(=O)(=O)c2ccc(Cl)cc2)[C@@H](C)CN([C@@H](C)CO)C(=O)c2cc(NS(=O)(=O)c3ccc(F)cc3)ccc2O1,-0.8,102.0*,104.7*,110.4*,-3.6,-14.1
COCC#Cc1ccc2c(c1)O[C@@H](CN(C)Cc1ccc3c(c1)OCO3)[C@@H](C)CN([C@H](C)CO)S2(=O)=O,-0.2,·,·,·,·,·
C[C@H]1CN([C@@H](C)CO)C(=O)c2cccc(NC(=O)c3ccncc3)c2O[C@H]1CN(C)S(=O)(=O)c1cccs1,-1.1,-156.4,·,·,·,·
O=C(NCC[C@H]1CC[C@@H](NC(=O)Nc2cc(F)ccc2F)[C@@H](CO)O1)Nc1ccc(Cl)cc1,10.4,-11.5,·,·,·,·
CCS(=O)(=O)N1CCCCN2[C@H](CO)[C@@H](c3ccc(-c4ccccc4C)cc3)[C@H]2C1,-5.2,61.1,·,·,·,·
C[C@H]1CN([C@@H](C)CO)C(=O)Cc2cc(NC(=O)Cc3cn(C)c4ccccc34)ccc2O[C@@H]1CN(C)Cc1ccc(C(=O)Nc2ccccc2N)cc1,-1.2,84.2,·,·,·,·
COc1cccc(C(=O)Nc2ccc3c(c2)C(=O)N(C)[C@@H]2CC[C@@H](CC(=O)NCC4CC4)O[C@@H]2CO3)c1,-2.6,-22.1,·,·,·,·
SMILES,C diff growth,T cruzi growth-1,T cruzi growth-2,T cruzi growth-3,NIH3T3 tox,3T3 cytotox 2
CCCC(=O)Nc1ccc2c(c1)C(=O)N(C)C[C@@H](OC)[C@H](C)CN(C(=O)CC1CC1)[C@H](C)CO2,-2.8,-9.7,·,·,·,·
C[C@@H]1CN([C@@H](C)CO)C(=O)c2cc(NC(=O)Nc3cccc4ccccc34)ccc2O[C@@H]1CN(C)Cc1ccccc1,3.6,65.8,·,·,·,·
COc1ccc(NC(=O)Nc2ccc3c(c2)C(=O)N([C@H](C)CO)C[C@H](C)[C@@H](CN(C)C)OCCCC[C@H](C)O3)cc1,1.1,-9.5,·,·,·,·
CCc1cnc(N2[C@H](CO)[C@@H](c3ccccc3)[C@@H]2C#N)s1,7.6,2.4,·,·,·,·
C[C@H]1CCCCO[C@@H](CN(C)C(=O)C2CCCCC2)[C@@H](C)CN([C@@H](C)CO)C(=O)c2cc(NC(=O)Nc3ccc(C(F)(F)F)cc3)ccc2O1,1.3,120.4*,95.7*,115.2*,-13.0,7.3
CNC[C@H]1Oc2ccc(NS(=O)(=O)c3c(C)noc3C)cc2C(=O)N([C@@H](C)CO)C[C@@H]1C,2.1,14.3,·,·,·,·
CCCC#Cc1ccc2c(c1)O[C@@H](CN(C)Cc1ccccn1)[C@@H](C)CN([C@H](C)CO)S2(=O)=O,-5.6,?,96.4*,50.5,?,-21.3
CCC(=O)N1CCCCN2[C@@H](CO)[C@H](c3ccc(C#Cc4cccnc4)cc3)[C@@H]2C1,3.8,77.5,·,·,·,·
CC(=O)N(C)C[C@@H]1Oc2cc(C#Cc3ccccc3F)ccc2S(=O)(=O)N([C@H](C)CO)C[C@@H]1C,-20.5,66.7,·,·,·,·
COc1ccc(C#Cc2ccc3c(c2)O[C@H](CN(C)C)[C@@H](C)CN([C@@H](C)CO)S3(=O)=O)cc1,0.9,?,109.0*,77.3,15.3,102.8*
COc1cccc(S(=O)(=O)N[C@H]2CC[C@H](CCn3cc(-c4ccccc4)nn3)O[C@H]2CO)c1,-6.3,0.0,·,·,·,·
C[C@@H]1CN([C@@H](C)CO)S(=O)(=O)c2ccc(C#CC(C)(C)O)cc2O[C@H]1CN(C)C(=O)C1CC1,·,101.7*,-30.6,-51.6,3.6,47.2*
CC(C)C#Cc1ccc2c(c1)O[C@H](CN(C)C(=O)c1ccncc1)[C@H](C)CN([C@H](C)CO)S2(=O)=O,-1.7,39.5,·,·,·,·
C[C@H]1CN([C@@H](C)CO)C(=O)Cc2cc(NC(=O)Cc3cn(C)c4ccccc34)ccc2O[C@H]1CN(C)S(=O)(=O)c1cccs1,-16.0,51.8,·,·,·,·
O=C(Nc1ccc2c(c1)OCO2)N[C@H]1C=C[C@@H](CC(=O)N2CCN(c3ccccc3)CC2)O[C@@H]1CO,·,-13.9,·,·,·,·
